Most compounds without a hit are left out; they make up all but 7.3% or so of the library.
KinaseGlo FLuc = counter-screen: inhibitors of Kinase-Glo firefly luciferase; Potency, µM (top dose mostly 38.3 µM), actives largely listed as inhibitors; actives 0.28% (n = 200,000); AID 1379; Kinase-Glo luciferase, ATP luminescence, 8 min; note: nearly all actives have a fitted effect of over 60% in size
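Kinase-Glo luciferase light output from ATP and luciferin was measured with 10 uM ATP, within the enzyme's linear range. Buffer: 50 mM imidazole pH 7.2, 50 mM KCl, 7 mM MgCl2, 0.01% Tween 20, 0.05% BSA; luminescence read after 8 min at ambient temperature.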
Rab9 promoter act = Rab9 promoter activation; Potency, µM (top dose mostly 9.22 µM), actives largely listed as activators; Huh7 Rab9 promoter-luciferase reporter, luminescence, 24 h; actives 2.8% (n = 320,000); note: nearly all actives have a fitted effect of over 60% in size
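Steps: seed 1500 Huh7 Rab9-luc cells per well, rest 2 h at 37 °C; add compound in DMSO; incubate 24 h; add luciferase reagent, 10 min ambient; read luminescence.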
SMN2 splice up = enhancers of SMN2 splice variant expression | HEK293 SMN2-luciferase splicing reporter, luminescence, 30-36 h | Potency, µM (titrated, usually from 46.1 µM), actives largely listed as activators | actives 2.8% (n = 210,000); note: nearly all actives have a fitted effect of over 55% in size
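HEK293 cells carry an SMN2 […]–luciferase reporter in which exon 7 inclusion puts luciferase in frame. Cells were plated 10-12 h before compound addition, then incubated 30-36 h at 37C. ONE-Glo luminescence was read; sodium butyrate at 4.5 mM final served as control.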
FLuc modulator = counter-screen for miR-21 project: firefly luciferase inhibitors or activators; actives 6.9% (n = 360,000); AID 588342; Potency, µM (titrated, usually from 57.5 µM), usual class: inhibitors; P08659; purified FLuc, Km substrates, luminescence inhibition; note: nearly all actives have a fitted effect of over 55% in size
Target sequence (P08659 whole entry, looked up): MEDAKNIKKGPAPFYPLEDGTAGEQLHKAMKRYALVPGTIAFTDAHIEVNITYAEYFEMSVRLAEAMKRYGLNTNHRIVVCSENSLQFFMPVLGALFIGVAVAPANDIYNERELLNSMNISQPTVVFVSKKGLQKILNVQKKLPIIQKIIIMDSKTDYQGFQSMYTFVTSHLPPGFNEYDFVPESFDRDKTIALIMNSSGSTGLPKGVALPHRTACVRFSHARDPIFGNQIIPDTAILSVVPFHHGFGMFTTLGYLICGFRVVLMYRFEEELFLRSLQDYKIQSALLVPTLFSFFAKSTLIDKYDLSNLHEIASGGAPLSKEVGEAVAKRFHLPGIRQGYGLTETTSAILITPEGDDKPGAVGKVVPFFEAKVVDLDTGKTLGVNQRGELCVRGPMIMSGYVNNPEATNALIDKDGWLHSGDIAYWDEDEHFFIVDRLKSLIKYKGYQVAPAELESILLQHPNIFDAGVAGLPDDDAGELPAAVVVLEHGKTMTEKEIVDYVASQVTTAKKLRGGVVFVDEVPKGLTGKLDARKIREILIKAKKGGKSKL
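Purified P. pyralis luciferase, 10 nM final, with Km-level 10 uM D-luciferin and 10 uM ATP in 50 mM Tris acetate pH 7.5, 10 mM Mg acetate, 0.01% Tween-20, 0.05% BSA; 6-point qHTS titration about 60 µM downward; luminescence read.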
NPC1 prom act = activates the NPC1 promoter. Huh7 NPC1 promoter luciferase reporter, 24 h. Potency, µM (series often up to 9.22 µM), usual class: activators. actives 2.4% (n = 320,000). AID 485313; note: nearly all actives have a fitted effect of over 60% in size
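Luminescence read-out of NPC1 promoter-driven luciferase in stably transfected Huh7 cells; compounds delivered in DMSO and left 24 h at 37C, 5% CO2, qHTS titration format.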
Hits are given with their value. Calls come from the whole dose curve; as a rule, active = well fitted curve in the direction sought with a large enough effect; inconclusive = small, poorly fitted or top-dose-only effect, or another doubt; inactive = no such curve, though single readings can be large; an effect the other way counts as inactive or inconclusive.

For ClC1(Cl)CC1CSc1nc2ccccc2[nH]1 (centres undefined) the results were KinaseGlo FLuc inactive, Rab9 promoter act inconclusive, SMN2 splice up inconclusive, FLuc modulator 17µM and NPC1 prom act inconclusive.
O=[N+]([O-])c1cc(C(F)(F)F)ccc1NCCc1c[nH]c2ccccc12 was read as KinaseGlo FLuc inactive, Rab9 promoter act inactive, SMN2 splice up inactive, FLuc modulator inactive and NPC1 prom act inactive.
Screening CC(=O)Nc1ccc(C(=O)COC(=O)C2CCCCC2)c(F)c1 returned Rab9 promoter act inactive, FLuc modulator 0.67µM and NPC1 prom act inactive.
`COc1ccc(OC)c(/C=N/NC(=O)c2cc3c(OC)c(OC)ccc3[nH]2)c1` gave KinaseGlo FLuc inactive, Rab9 promoter act inactive, SMN2 splice up inactive, FLuc modulator 4.78µM and NPC1 prom act inactive.
For CCOC(=O)Cc1csc(NC(=S)NC(=O)c2ccc(C)cc2)n1 the results were Rab9 promoter act inactive, FLuc modulator 12µM and NPC1 prom act inactive.
Screening Cc1ccc(C(=O)Nc2cc3ccccc3oc2=O)cc1 returned KinaseGlo FLuc 8.9µM, Rab9 promoter act inconclusive, FLuc modulator 0.076µM and NPC1 prom act 0.71µM.
Screening O=C(CSc1cn(CCNC(=O)c2c(F)cccc2F)c2ccccc12)Nc1ccccc1F returned SMN2 splice up inactive and FLuc modulator inactive.
For CCN(CC)c1ccc(NC(=O)CN2CCN(S(=O)(=O)c3ccc(C(C)C)cc3)CC2)cc1 the results were FLuc modulator inactive.
COC1=C(c2ccccc2)C(=O)c2ccccc2C1=O was read as KinaseGlo FLuc inactive, Rab9 promoter act inactive, SMN2 splice up inactive, FLuc modulator inactive and NPC1 prom act inactive.
For Cc1cnc(C(=O)Nc2nnc(C(C)C)s2)cn1 the results were KinaseGlo FLuc inactive, Rab9 promoter act 2.8µM, SMN2 splice up 13µM, FLuc modulator inconclusive and NPC1 prom act 2.5µM.
CCOC(=O)C1CCCN(CCC(=O)Nc2cccc(F)c2)C1 (centres undefined) was read as KinaseGlo FLuc inactive, Rab9 promoter act inactive, SMN2 splice up inactive, FLuc modulator inactive and NPC1 prom act inactive.
For CN(C)S(=O)(=O)c1cccc(NC(=S)N/N=C/c2cc(Br)ccc2O)c1 the results were Rab9 promoter act inactive, FLuc modulator 19µM and NPC1 prom act inactive.
`COc1cc(C(=O)Nc2cccc(-c3nc4cc(C)ccc4o3)c2)cc(OC)c1OC` gave KinaseGlo FLuc inactive, Rab9 promoter act inactive, SMN2 splice up inactive, FLuc modulator 1.69µM and NPC1 prom act inactive.
For COc1ccc(-c2noc(-c3ccc(Br)o3)n2)cc1 the results were Rab9 promoter act 2µM, FLuc modulator 2.4µM and NPC1 prom act 3.2µM.
Cn1c(-c2ccc(F)cc2)cnc1SCC(=O)Nc1ccccc1N1CCOCC1 was read as KinaseGlo FLuc inactive, Rab9 promoter act 1.3µM, SMN2 splice up 13µM, FLuc modulator 0.95µM and NPC1 prom act 1.6µM.
Screening Cc1ccc(S(=O)(=O)n2nc(-c3ccccc3)nc2NCc2ccc(Cl)cc2)cc1 returned SMN2 splice up inactive and FLuc modulator inactive.
`c1cncc(-c2nnc3sc(-c4ccco4)nn23)c1` gave KinaseGlo FLuc inactive, Rab9 promoter act inactive, SMN2 splice up inactive, FLuc modulator inactive and NPC1 prom act inactive.
Screening Cc1ccc(CNC(=O)c2cc(Sc3ccc(F)cc3F)nc3ccccc23)cc1 returned FLuc modulator inactive.
For O=C(CCC(=O)Nc1ccccc1)N/N=C/c1ccco1 the results were KinaseGlo FLuc inactive, Rab9 promoter act inactive, SMN2 splice up inactive, FLuc modulator inactive and NPC1 prom act inactive.
For Cc1ccc(NC(=O)CCNC(=O)Cn2ccc3ccccc3c2=O)cc1F the results were Rab9 promoter act inconclusive, FLuc modulator 17µM and NPC1 prom act inactive.
`Cn1ncc(Cl)c1C(=O)Nc1sc2c(c1C(N)=O)CCC2` gave KinaseGlo FLuc inactive, Rab9 promoter act inactive, SMN2 splice up inactive, FLuc modulator inactive and NPC1 prom act inactive.
Screening O=C(NC1CCCCCCC1)c1ccccc1O returned KinaseGlo FLuc inactive, Rab9 promoter act 3.5µM, SMN2 splice up inactive, FLuc modulator 15µM and NPC1 prom act 4µM.
Screening CCN(CC)S(=O)(=O)c1nnc(NC(=O)c2ccc(C)cc2)s1 returned FLuc modulator inactive.
CC(=O)c1ccc(N2CCN(C(=O)c3cc(-c4ccc5c(c4)OCO5)nc4ccccc34)CC2)cc1 was read as KinaseGlo FLuc inactive, Rab9 promoter act inactive, SMN2 splice up inconclusive, FLuc modulator 7.6µM and NPC1 prom act inactive.
For O=C(COc1cccnc1[N+](=O)[O-])N1CCc2ccccc21 the results were KinaseGlo FLuc inactive, Rab9 promoter act inactive, SMN2 splice up inactive, FLuc modulator inactive and NPC1 prom act inactive.

Bioassay records from PubChem.
